RORgamma inh: qHTS for inhibitors of ROR gamma transcriptional activity; Potency, µM (doses to about 53.6 µM), for the others: at the top dose activity change, negative = inhibition, most hits filed as inhibitors; Nuclear receptor ROR-gamma (Mus musculus), P51450; Drosophila S2 Gal4-RORgamma UAS-luciferase reporter, 20 h; hit rate 5.4% among 310,000; also: nearly all actives have a fitted effect of over 60% in size
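Luciferase reporter read in Schneider cells carrying Gal4-RORγ (mouse) and UAS-Photinus luciferase; cells given compound 1 h before 700 uM copper sulfate induction, then incubated 20 h at ambient temperature.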
ALDH1A1 inh: qHTS Assay for Inhibitors of Aldehyde Dehydrogenase 1 (ALDH1A1); Aldehyde dehydrogenase 1A1 (Homo sapiens), P00352; Purified ALDH1A1, NADH fluorescence, propionaldehyde substrate; Potency, µM (doses to about 75.3 µM), for the others: at the top dose activity, negative = inhibition, most hits filed as inhibitors; hit rate 7.3% among 220,000; active = well fitted inhibition curve with a large enough effect, not every such curve was filed as active; inconclusive = small, poorly fitted or top-dose-only effect, or another doubt; inactive = no such curve, though single readings can be large or run the other way;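 also: plate controls were no enzyme wells and a reference inhibitor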
Target sequence (P00352 whole entry, looked up): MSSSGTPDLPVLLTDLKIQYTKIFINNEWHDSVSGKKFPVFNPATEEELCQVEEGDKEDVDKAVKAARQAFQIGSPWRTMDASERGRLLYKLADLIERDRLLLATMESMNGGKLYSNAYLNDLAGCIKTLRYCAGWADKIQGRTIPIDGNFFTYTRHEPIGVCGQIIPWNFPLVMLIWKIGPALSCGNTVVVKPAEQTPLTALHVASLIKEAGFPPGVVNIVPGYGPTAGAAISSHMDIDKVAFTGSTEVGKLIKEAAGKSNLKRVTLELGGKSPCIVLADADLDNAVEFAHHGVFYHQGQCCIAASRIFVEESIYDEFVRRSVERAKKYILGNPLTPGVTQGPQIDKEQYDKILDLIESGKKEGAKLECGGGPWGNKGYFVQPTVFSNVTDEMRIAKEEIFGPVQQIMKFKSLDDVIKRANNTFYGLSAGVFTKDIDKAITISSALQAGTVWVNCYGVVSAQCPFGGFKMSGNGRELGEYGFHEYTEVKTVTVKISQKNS
VP16 counter: VP16 counterscreen qHTS for inhibitors of ROR gamma transcriptional activity; Drosophila S2 Gal4-VP16 UAS-luciferase, luminescence, 20 h; Potency, µM (doses to about 53.6 µM), for inactives: top-dose activity, negative = inhibition, usual class: inhibitors; hit rate 3.5% among 310,000; AID 2546, 2010;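 also: Gal4-VP16 expression switched on by copper sulfate through the metallothionein promoter; nearly all actives have a fitted effect of over 50% in size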
Sfp inh: qHTS Assay for Inhibitors of Bacillus subtilis Sfp phosphopantetheinyl transferase (PPTase) | hit rate 3.5% among 310,000 | Potency, µM, inactives show largest response in the series, negative = inhibition, actives largely listed as inhibitors | AID 1490, 2009 | 4'-phosphopantetheinyl transferase ffp (Bacillus subtilis), Q9F4F7 | Biochemical Sfp PPTase activity, qHTS;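 also: the enzyme is Sfp with the accession as filed and its product quenches rhodamine fluorescence; 0% = enzyme reaction without inhibitor and -100% = no enzyme wells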
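Fluorescence-quenching assay with 15 nM Sfp, 5 uM rhodamine-CoA and 12.5 uM BHQ-2-labelled ybbR peptide in pH 7.6 Hepes/MgCl2 buffer. Enzyme was pre-incubated with compound for 15 min at room temperature. Rate was taken from the 30-min fluorescence change (525/598 nm).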
PLK1 PBD inh: qHTS for Inhibitors of PLK1-PDB (polo-like kinase 1 - polo-box domain): Primary Screen | Potency, µM, for inactives: max response, negative = inhibition, most hits filed as inhibitors | Plk1 PBD binding of FITC phosphopeptide, fluorescence polarization | Serine/threonine-protein kinase PLK1 (Homo sapiens), P53350 | hit rate 2.8% among 360,000; also: series mostly up to about 57 µM; nearly all actives have a fitted effect of over 65% in size
Numbers without * were called inactive; ? = inconclusive; nt = no result given; [ ] = remark or other dose. Shown are actives, neighbours in structure and some others; about 12% of the full set was active somewhere. Unless noted, calls follow the shape of the dose curve; as a rule, active = well fitted curve in the direction sought with a large enough effect; inconclusive = small, poorly fitted or top-dose-only effect, or another doubt; inactive = no such curve, though single readings can be large; an effect the other way counts as inactive or inconclusive. Unless noted, % is scaled to controls: 0 for no effect and ±100 for the full control effect; potency is read from the fitted curve at half-maximal effect.

SMILES | RORgamma inh | ALDH1A1 inh | VP16 counter | Sfp inh | PLK1 PBD inh
Nc1cccc(C(=O)N/N=C/c2ccsc2)c1 | -0.8% | -0.5% | -1.4% | -11.7% | ?
COc1cc(CNc2ccc(N3CCCC3)cc2)ccc1OCc1ccccc1 | -22.0% | 7.94µM* | 4.7% | ? | -18.0%
CC(C)OC(=O)c1ccc2ccc(-c3ccccc3)nc2c1 | nt | nt | nt | nt | -1.2%
COc1ccc(CC(=O)n2[nH]c(=O)ccc2=O)cc1OC | ? | nt | ? | 3.55µM* | 6.7µM*
CCC(=O)Nc1cccc(C2=NOC3(C2)C[C@@H](C(N)=O)N(C(=O)COc2ccc(Cl)cc2)C3)c1 (stereo partly drawn) | -1.2% | nt | 2.2% | -10.3% | 1.1%
CCCn1nnc(NC(=S)NC(=O)/C=C/c2ccco2)n1 | -33.2% | nt | -2.0% | 56.2µM* | -13.9%
Cc1cc(C(=O)NC(=S)Nc2ccccc2N2CCOCC2)ccc1[N+](=O)[O-] | 2.82µM* | 10µM* | 14.1µM* | 7.1% | -4.9%
O=C(CCCCCn1c(=S)[nH]c2cc3c(cc2c1=O)OCO3)N1CCN(c2ccccc2)CC1 | ? | nt | -6.9% | 2.7% | -2.8%
CCOc1ccc2[nH]c(=O)c(CN(Cc3cccs3)Cc3nnnn3C(C)(C)CC)cc2c1 | 32.3% | ? | -0.8% | -5.8% | -6.3%
COc1ccccc1NS(=O)(=O)c1cccc(C(=O)N/N=C(\C)c2ccc3c(c2)OCCO3)c1 | ? | 25.1µM* | ? | 9.0% | -19.6%
O=C(NC1CC2CCCC(C1)N2Cc1ccc(F)cc1)c1ccc(F)cc1 (stereo not drawn) | 3.2% | nt | 5.2% | -1.4% | -7.9%
CCN(CC)C(=O)COc1c(-c2ccco2)oc2ccccc2c1=O | 4.6% | nt | -10.4% | 14.2% | -15.7%
CCCCCCCCCC[N+](C)(C)CC/C=C1/c2ccccc2Sc2ccc(Cl)cc21 | 32.1% | nt | -0.9% | 31.6µM* | -18.4%
Cc1cc(N=NC(=O)c2ccccc2O)c2ccccc2c1O | 0.3% | -6.4% | -6.0% | -8.0% | 26.7µM*
C=C(C)CNC(=S)Nc1nc2c(cc1C(=O)OCC)CCCC2 | 5.01µM* | 1µM* | 10µM* | 23.4% | -14.3%
Cc1cc(OCCCCOc2ccc(S(N)(=O)=O)c(C)c2)ccc1S(N)(=O)=O | ? | nt | -27.0% | 2.7% | -13.8%
C/C(=N/NC(=O)c1ccc(Cl)cc1Cl)c1cccnc1 | 27.6% | nt | 1.0% | 11.4% | -9.0%
CCC1(C)Cc2ccccc2C(=O)N1 (stereo not drawn) | 0.1% | nt | 1.5% | 9.2% | 0.2%
NC(=S)Nc1cccc2cnccc12 | -32.9% | 13.0% | -8.9%[0.365 µM] | 8.9% | -0.6%
CN(c1ccccc1)c1ccc(/C=C(\C#N)c2nnc3n2CCCCC3)cc1[N+](=O)[O-] | ? | ? | -0.2% | -8.5% | -18.3%
COc1ccc(-c2cc(C(=O)Nc3cc(C)on3)no2)cc1OC | 10.3% | ? | -16.3% | 8.8% | -4.3%
CCOC(=O)c1ccc(NC(=O)Cn2c(-c3nonc3N)nc3ccccc32)cc1 | -31.9% | 6.5% | -5.5% | -9.6% | 21.2µM*
COc1ccccc1NS(=O)(=O)c1cc(NC(=O)CCNC(C)=O)ccc1N1CCCCC1 | nt | nt | nt | nt | -22.3%
COc1ccccc1NC(=S)NC1CCCC1 | nt | nt | nt | nt | 2.0%
CC(=O)NC12CC3CC(C1)CC(C(=O)N(C)Cc1cccc(Cl)c1Cl)(C3)C2 | ? | nt | 7.08µM* | 10.7% | 0.0%
SMILES | RORgamma inh | ALDH1A1 inh | VP16 counter | Sfp inh | PLK1 PBD inh
CC(C)N(Cc1nc(COc2ccccc2)no1)Cc1nccn1C | ? | -4.9% | 22.6% | 4.8% | -3.9%
O=C(O)CSc1cc(-c2ccccc2)nc2ccccc12 | nt | -3.9%[13.5 µM] | nt | nt | nt
COc1ccc(-n2nc(C(=O)Nc3nc4ccc(OC)cc4s3)c3ccccc3c2=O)c(OC)c1 | -7.8% | 20µM* | 3.0% | 10.2% | nt
Cc1cc(C(=O)Nc2ccccc2N2CCOCC2)ccc1[N+](=O)[O-] | -21.3% | ? | -7.4% | 5.2% | 0.3%
Cc1cc2c(nc1C)CCCN2C[C@H](O)CN1CCCc2nc(-c3ccc(Br)cc3)ccc21 | 8.6%[10 µM] | 0.9%[13.5 µM] | -13.5%[10 µM] | 16.3% | nt
O=C(Nc1nnc(C2CC2)o1)c1ccc(S(=O)(=O)N2CCCc3ccccc32)cc1 | 0.316µM* | -1.9% | 0.708µM* | 3.6% | -7.9%
Cc1ccc(CSc2nnc(-c3ccc4c(c3)OCO4)o2)cc1 | 37.4% | -2.3% | 4.5% | -12.0% | -2.2%
C=C(C)C1CC=C(C)/C(=N/NC(=O)COc2ccc(C)cc2)C1 (stereo not drawn) | ? | -0.9% | -24.4% | 20.3% | -0.3%
Cc1cccc(N2C(=O)C(Cl)=C(N3CCOCC3)C2=O)c1 | 5.8% | ? | ? | 3.55µM* | -13.1%
CC(O)[C@H]1CN=C(N)N1CC1CCCCC1 (stereo partly drawn) | nt | nt | nt | nt | 26.7µM*
Cc1nc(Nc2ccc(Cl)cc2)c2nnn(Cc3ccccc3)c2n1 | 4.7% | ? | -2.8% | 20.8% | 26.7µM*
N#Cc1c(SCC(=O)Nc2cccc(C(F)(F)F)c2)sc2c(O)cc(=O)[nH]c12 | 18.8% | nt | -5.5% | 39.8µM* | 13.4µM*
COC(=O)c1sc(=S)n(Cc2ccccc2)c1C | -6.7% | 8.91µM* | -24.6% | -8.7% | 4.1%
Cc1nn(Cc2ccccc2Cl)c2sc(C(=O)Nc3nccs3)cc12 | 10µM* | ? | ? | 5.8% | -2.6%
C[C@@H]1CN([C@H](C)CO)C(=O)c2cc(C#Cc3ccccc3F)cnc2O[C@@H]1CN(C)S(=O)(=O)c1ccccc1F | nt | nt | nt | nt | -2.3%
CCCN1C(=O)SC(CC(=O)Nc2cccc3ccccc23)C1=O (stereo not drawn) | -43.0% | 22.4µM* | -0.7% | -5.5% | -16.9%
Cc1cccc(-n2nnnc2SC(C)C(=O)NCCC2=CCCCC2)c1 (stereo not drawn) | -30.8% | 5.01µM* | -6.7% | ? | -6.8%
COc1cccc2ccc(CC(O)(c3ccccc3)c3ccccc3)nc12 | nt | nt | nt | nt | 1.7%
COc1cccc(/C=N/NC(=O)Cn2cnc3c2c(=O)n(C)c(=O)n3C)c1 | -0.1% | nt | -16.0% | 3.9% | 23.8µM*
CCC(=O)Nc1c2c(nn1-c1ccccc1C)CSC2 | 21.4% | 4.4% | 1.5% | 56.2µM* | -10.8%
O=C(CSc1nc2ccccc2s1)N/N=C/c1ccccc1C(=O)O | 17.8% | 7.9% | 1.0% | 10.6% | -9.8%
CN(C)c1ccc(CN(C(=O)COc2ccccc2)C2CCS(=O)(=O)C2)cc1 (stereo not drawn) | -28.6% | 3.98µM* | 1.8% | 12.1% | -7.3%

Screening results as filed in PubChem.
